{
  "source": "PubChem BioAssay (NCATS)",
  "note": "Results filed as inconclusive are left out. Values without a mark were called inactive. Active and inactive are the calls of the source. Calls come from the whole dose curve; as a rule, active = well fitted inhibition curve with a large enough effect; inconclusive = small, poorly fitted or top-dose-only effect; inactive = no such curve, though single readings can be large or run the other way.",
  "data": [
    {"target": "Cytochrome P450 2C9 (Homo sapiens) (UniProt P11712)", "sequence (P11712 whole entry, looked up)": "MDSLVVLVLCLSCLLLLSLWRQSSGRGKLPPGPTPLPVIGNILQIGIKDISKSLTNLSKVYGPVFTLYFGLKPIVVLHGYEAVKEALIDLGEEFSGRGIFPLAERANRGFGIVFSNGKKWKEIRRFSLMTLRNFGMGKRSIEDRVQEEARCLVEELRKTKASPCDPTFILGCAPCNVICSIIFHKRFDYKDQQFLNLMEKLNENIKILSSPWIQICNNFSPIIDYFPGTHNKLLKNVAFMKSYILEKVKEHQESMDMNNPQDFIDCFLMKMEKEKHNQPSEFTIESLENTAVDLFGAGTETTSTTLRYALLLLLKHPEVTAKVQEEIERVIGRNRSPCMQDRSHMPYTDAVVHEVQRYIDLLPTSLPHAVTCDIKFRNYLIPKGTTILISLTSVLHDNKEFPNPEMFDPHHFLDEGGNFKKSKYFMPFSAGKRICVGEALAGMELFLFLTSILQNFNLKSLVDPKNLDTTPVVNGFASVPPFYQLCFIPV", "experiment": "qHTS Assay for Inhibitors and Substrates of Cytochrome P450 2C9 (AID 883); note: potency is the fitted concentration of half-maximal effect; nearly all actives have a fitted effect of over 60% in size", "settings": "recombinant CYP2C9, luciferin-H luminescence, 60 min; series mostly up to 57.1 µM; activity change, negative = inhibition: at the top concentration", "in_short": "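10nM CYP2C9 + 100uM Luciferin-H (=KM), 25mM KPO4; cpd 10 min 37C; NADPH regen, 60 min 37C; stop/detect with P450 Glo-Buffer 20 min; luminescence. Norm. to 57uM sulphaphenazole as full inhibition.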", "values": [
      {"molecule": "CCCC/C=C/C(NC(=O)c1cccs1)c1ccccc1", "note": "(stereo not drawn)", "Potency": "0.316 µM (active)"},
      {"molecule": "COC(=O)[C@@]1(Cc2ccc(F)cc2)[C@H]2c3cc(C(=O)N4CCCC4)n(CCc4ccc(OC)c(Br)c4)c3C[C@H]2CN1C(=O)c1ccccc1", "Potency": "3.16 µM (active)"},
      {"molecule": "C=C1C(=O)C=C2CN(C(=O)c3ccccc3)[C@@](Cc3ccc(F)cc3)(C(=O)OC)[C@@H]12", "Potency": "3.98 µM (active)"}
    ]},
    {"target": "Cytochrome P450 3A4 (Homo sapiens) (UniProt P08684)", "sequence (P08684 whole entry, looked up)": "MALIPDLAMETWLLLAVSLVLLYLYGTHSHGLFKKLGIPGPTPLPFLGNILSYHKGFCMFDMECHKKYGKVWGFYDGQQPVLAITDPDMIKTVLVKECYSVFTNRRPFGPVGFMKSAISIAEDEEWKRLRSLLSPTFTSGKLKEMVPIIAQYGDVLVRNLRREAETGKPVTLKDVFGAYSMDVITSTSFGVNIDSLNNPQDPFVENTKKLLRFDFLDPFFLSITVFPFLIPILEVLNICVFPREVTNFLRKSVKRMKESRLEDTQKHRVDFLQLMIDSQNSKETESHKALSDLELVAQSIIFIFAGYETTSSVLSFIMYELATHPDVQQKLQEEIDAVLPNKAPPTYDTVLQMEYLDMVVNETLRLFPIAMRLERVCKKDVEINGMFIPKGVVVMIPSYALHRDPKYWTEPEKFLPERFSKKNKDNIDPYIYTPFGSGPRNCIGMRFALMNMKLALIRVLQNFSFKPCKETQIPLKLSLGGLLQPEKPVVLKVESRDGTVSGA", "experiment": "qHTS Assay for Inhibitors and Substrates of Cytochrome P450 3A4 (AID 884); note: nearly all actives have a fitted effect of over 50% in size; note: potency is the fitted concentration of half-maximal effect; for activity change, negative = inhibition: % is set by controls: 0 for no effect and ±100 for the full control effect", "settings": "recombinant CYP3A4, Luciferin-PPXE luminescence; series mostly up to 57.1 µM; activity change, negative = inhibition: at the top concentration", "in_short": "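Luminescent readout of luciferin produced by CYP3A4 (20 nM) dealkylation of Luciferin-PPXE, 25 uM (its KM). NADPH-driven reaction ran 60 min at RT after 10 min compound preincubation; data scaled to 57 uM ketoconazole as 100% inhibition.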", "units": {"activity change, negative = inhibition": "%"}, "values": [
      {"molecule": "COC(=O)[C@@]1(Cc2ccccc2)[C@H]2c3cc(C(=O)N(C)C)n(Cc4ccsc4Br)c3C[C@H]2CN1C(=O)c1ccccc1", "Potency": "1.58 µM (active)"},
      {"molecule": "COC(=O)[C@@]1(Cc2ccccc2)[C@H]2c3cc(C(=O)N4CCCC4)n(Cc4c(CO)[nH]cc(C)c4=O)c3C[C@H]2CN1C(=O)c1ccccc1", "Potency": "2.51 µM (active)"},
      {"molecule": "CCCC[C@@H]1C[C@H]1C(NC(=O)c1ccccc1)c1ccc(Cl)cc1", "note": "(stereo partly drawn)", "Potency": "3.98 µM (active)"},
      {"molecule": "CCCC[C@@H]1C[C@H]1C(NC(=O)c1ccc(C(F)(F)F)cc1)c1ccc(C(=O)OC)cc1", "note": "(stereo partly drawn)", "Potency": "5.01 µM (active)"},
      {"molecule": "COCC1C2CC[C@H]3C(OCc4ccc(OC)cc4)OC[C@]4(C)[C@H]3C2=C(CN4C(=O)OC(C)(C)C)[C@H](C)C1COC", "note": "(stereo partly drawn)", "Potency": "1.58 µM (active)"},
      {"molecule": "COC(=O)[C@@]1(Cc2ccc(F)cc2)[C@H]2c3cc(C(=O)N4CCCC4)n(Cc4ccc(C)c(F)c4F)c3C[C@H]2CN1C(=O)c1ccccc1", "Potency": "2.51 µM (active)"},
      {"molecule": "Cc1cc(CNC(=O)[C@H]2C[C@@H]2[C@H](NP(=O)(c2ccccc2)c2ccccc2)c2ccccc2)nn1C", "Potency": "2.51 µM (active)"},
      {"molecule": "COC(=O)c1ccc(C(NC(=O)c2ccco2)[C@]2(C)C[C@H]2C2CCCCC2)cc1", "note": "(stereo partly drawn)", "Potency": "7.94 µM (active)"},
      {"molecule": "CCCC[C@@H]1C[C@H]1C(NC(=O)c1cccs1)c1ccccc1C(F)(F)F", "note": "(stereo partly drawn)", "Potency": "3.16 µM (active)"},
      {"molecule": "COc1ccc2nc3c(c([Si](C)(C)C(C)(C)C)c2c1)Cn1c-3cccc1=O", "Potency": "1.58 µM (active)"},
      {"molecule": "COC(=O)[C@@]1(Cc2ccc(F)cc2)[C@H]2c3cc(C(=O)N4CCCC4)n(Cc4c(CO)[nH]cc(C)c4=O)c3C[C@H]2CN1C(=O)c1ccccc1", "Potency": "2 µM (active)"},
      {"molecule": "CCC/C=C(\\CCC)C(NP(=O)(c1ccccc1)c1ccccc1)c1ccc(C(F)(F)F)cc1", "note": "(stereo not drawn)", "activity change, negative = inhibition": -84.7},
      {"molecule": "COC(=O)[C@@]1(Cc2ccc(F)cc2)[C@H]2c3cc(C(=O)N(C)C)n(Cc4c(CO)[nH]cc(C)c4=O)c3C[C@H]2CN1C(=O)c1ccccc1", "Potency": "1.58 µM (active)"},
      {"molecule": "C[C@@H](C(=O)Nc1ccc2ccccc2c1)[C@H]1C[C@]1(C)[C@H](NC(=O)OCc1ccccc1)c1ccccc1", "Potency": "2.51 µM (active)"},
      {"molecule": "CCC/C=C(\\CCC)C(NS(=O)(=O)CC12CCC(CC1=O)C2(C)C)c1ccc(C(=O)OC)cc1", "note": "(stereo not drawn)", "Potency": "3.98 µM (active)"}
    ]}
  ]
}
